The subject of one assay is AAK1. Also on record: species or system human, MV4-11 + K-562 + COLO205 + SK-N-BE2 + OVCAR-8. The conditions noted are these: read-out: apparent Kd, n = 1.
For another assay, the system named is CLK1. Also on record: species or system human, MV4-11 + K-562 + COLO205 + SK-N-BE2 + OVCAR-8. Particulars: read-out: apparent Kd, compound concentrations: 100 nM and 1000 nM (sheet 'Samples'), n = 1.
The next assay relates to CLK4. Also on record: species or system human, MV4-11 + K-562 + COLO205 + SK-N-BE2 + OVCAR-8. Particulars: read-out: apparent Kd, compound concentrations: 100 nM and 1000 nM (sheet 'Samples'), n = 1.
A further assay deals with CSNK2A1;CSNK2A3. Also on record: species or system human, MV4-11 + K-562 + COLO205 + SK-N-BE2 + OVCAR-8. Particulars: read-out: apparent Kd, compound concentrations: 100 nM and 1000 nM (sheet 'Samples'), n = 1.
For a further assay, the system named is CSNK2A2. Also on record: species or system human, MV4-11 + K-562 + COLO205 + SK-N-BE2 + OVCAR-8. The conditions noted are these: read-out: apparent Kd, compound concentrations: 100 nM and 1000 nM (sheet 'Samples'), n = 1.
In a further assay the target is Q6ZSR9 (human, UniProt Q6ZSR9). Also on record: species or system MV4-11 + K-562 + COLO205 + SK-N-BE2 + OVCAR-8. The conditions noted are these: read-out: apparent Kd, n = 1.
For a further assay, the system named is RIPK2. Also on record: species or system human, MV4-11 + K-562 + COLO205 + SK-N-BE2 + OVCAR-8. Particulars: read-out: apparent Kd, compound concentrations: 100 nM and 1000 nM (sheet 'Samples'), n = 1.
The test system of the next assay is RET. Also on record: species or system human, MV4-11 + K-562 + COLO205 + SK-N-BE2 + OVCAR-8. The conditions noted are these: read-out: apparent Kd, n = 1.
The next assay deals with RIPK3. Also on record: species or system human, MV4-11 + K-562 + COLO205 + SK-N-BE2 + OVCAR-8. The conditions noted are these: read-out: apparent Kd, n = 1.
Another assay relates to TNK1. Also on record: species or system human, MV4-11 + K-562 + COLO205 + SK-N-BE2 + OVCAR-8. The conditions noted are these: read-out: apparent Kd, n = 1.
The next assay has as its system YES1. Also on record: species or system human, MV4-11 + K-562 + COLO205 + SK-N-BE2 + OVCAR-8. Particulars: read-out: apparent Kd, n = 1.
The subject of the next assay is ABL1. Also on record: species or system human, MV4-11 + K-562 + COLO205 + SK-N-BE2 + OVCAR-8. Particulars: read-out: apparent Kd, compound concentrations: 100 nM and 1000 nM (sheet 'Samples'), n = 1.
In a further assay the test system is ABL2. Also on record: species or system human, MV4-11 + K-562 + COLO205 + SK-N-BE2 + OVCAR-8. The conditions noted are these: read-out: apparent Kd, compound concentrations: 100 nM and 1000 nM (sheet 'Samples'), n = 1.
For the next assay, the system named is BCR. Also on record: species or system human, MV4-11 + K-562 + COLO205 + SK-N-BE2 + OVCAR-8. The conditions noted are these: read-out: apparent Kd, compound concentrations: 100 nM and 1000 nM (sheet 'Samples'), n = 1.
A further assay concerns GAK. Also on record: species or system human, MV4-11 + K-562 + COLO205 + SK-N-BE2 + OVCAR-8. Particulars: read-out: apparent Kd, compound concentrations: 100 nM and 1000 nM (sheet 'Samples'), n = 1.
A further assay relates to FYN. Also on record: species or system human, MV4-11 + K-562 + COLO205 + SK-N-BE2 + OVCAR-8. The conditions noted are these: read-out: apparent Kd, compound concentrations: 100 nM and 1000 nM (sheet 'Samples'), n = 1.
Another assay concerns HCK. Also on record: species or system human, MV4-11 + K-562 + COLO205 + SK-N-BE2 + OVCAR-8. Particulars: read-out: apparent Kd, compound concentrations: 100 nM and 1000 nM (sheet 'Samples'), n = 1.
In the next assay the test system is LCK. Also on record: species or system human, MV4-11 + K-562 + COLO205 + SK-N-BE2 + OVCAR-8. The conditions noted are these: read-out: apparent Kd, compound concentrations: 100 nM and 1000 nM (sheet 'Samples'), n = 1.
The next assay deals with PTK6. Also on record: species or system human, MV4-11 + K-562 + COLO205 + SK-N-BE2 + OVCAR-8. Particulars: read-out: apparent Kd, compound concentrations: 100 nM and 1000 nM (sheet 'Samples'), n = 1.
Where [1] appears, read: compound concentrations:100 nM and 1000 nM (sheet 'Samples').

Each structure is given as a SMILES string. Where two headings read alike, the source gives them in different places.

Sequence of Q6ZSR9 (Q6ZSR9 whole entry, looked up): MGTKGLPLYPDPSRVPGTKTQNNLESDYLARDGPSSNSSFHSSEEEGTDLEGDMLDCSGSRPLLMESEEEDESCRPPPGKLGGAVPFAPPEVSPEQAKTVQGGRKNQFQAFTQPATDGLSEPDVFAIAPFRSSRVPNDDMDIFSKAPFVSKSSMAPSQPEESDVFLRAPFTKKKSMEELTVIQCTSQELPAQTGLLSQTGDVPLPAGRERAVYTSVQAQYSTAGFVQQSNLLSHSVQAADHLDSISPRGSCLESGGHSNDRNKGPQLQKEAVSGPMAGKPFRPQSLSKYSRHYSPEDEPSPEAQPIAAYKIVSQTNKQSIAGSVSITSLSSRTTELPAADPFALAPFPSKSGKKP

With `O=C1N=C(NCC(CO)c2ccccc2)S/C1=C\c1ccc2ncccc2c1` (stereo not drawn) [RO4582641-000], the potency estimated from few doses is 89.4 nM in the assay on AAK1 (compound concentrations: 100 nM and 1000 nM (sheet 'Samples'), CATDS: 0.17753366584660099); 79.6 nM in the assay with CLK1 (CATDS: 0.190725453373879); 590 nM with CLK4 (CATDS: 7.8741262727809305E-2); 140 nM in the assay with CSNK2A1;CSNK2A3 (CATDS: 0.138008161076002); 167 nM with CSNK2A2 (CATDS: 0.126393310474474); 97.6 nM with Q6ZSR9 (compound concentrations: 100 nM and 1000 nM (sheet 'Samples'), CATDS: 0.16856489309537501). Besides, the potency estimated from few doses in the assay on RIPK2 (CATDS: 7.9715899202970897E-2) is 565 nM.
Regarding `CS(=O)(=O)Cc1ccc(Nc2nccc(-c3c(-c4cccc(NC(=O)C5CCCCC5)c4)nn4ncccc34)n2)cc1` [GSK350559A], the potency estimated from few doses was 1370 nM with RET (setting [1]), 1130 nM with RIPK3 (setting [1]), 261 nM in the assay with TNK1 (setting [1]) and 461 nM in the assay with YES1 (setting [1]).
On to `Cc1ccc(O)cc1Nc1ccnc2cc(-c3ccccn3)ccc12.Cl` [GW440139A], for which the potency estimated from few doses with ABL1 (CATDS: 2.9086276614824699E-2) is 609 nM; with ABL2 (CATDS: 3.5730235281971501E-2), 238 nM; in the assay with BCR (CATDS: 6.7644332106689603E-2) it was 40.7 nM; in the assay with GAK (CATDS: 4.3663241287780298E-2) it was 121 nM; with RET (compound concentrations: 100 nM and 1000 nM (sheet 'Samples'), CATDS: 4.9371716156535399E-2) it was 85.8 nM; in the assay with RIPK2 (CATDS: 3.9139887822916601E-2), 171 nM. For the same molecule, the potency estimated from few doses in the assay with RIPK3 (compound concentrations: 100 nM and 1000 nM (sheet 'Samples'), CATDS: 4.4642127518175201E-2) is 114 nM.
Consider `CNC1=NC(=O)/C(=C/c2ccc3ncccc3c2)S1` [RO4595949-000], for which the potency estimated from few doses was 737 nM in the assay with AAK1 (compound concentrations: 100 nM and 1000 nM (sheet 'Samples'), CATDS: 6.4601129134093493E-2); 68.5 nM with CLK1 (CATDS: 0.21110804330204799); 429 nM in the assay on CLK4 (CATDS: 7.8220573800827503E-2); 136 nM in the assay on CSNK2A1;CSNK2A3 (CATDS: 0.13596728585800399); 144 nM in the assay with CSNK2A2 (CATDS: 0.13149975380310699); 125 nM with Q6ZSR9 (compound concentrations: 100 nM and 1000 nM (sheet 'Samples'), CATDS: 0.14278895493122401).
On to `Cl.O=C1N=C(NCc2ccccn2)S/C1=C\c1ccc2ncccc2c1` [RO4874953-001], for which the potency estimated from few doses is 813 nM with AAK1 (compound concentrations: 100 nM and 1000 nM (sheet 'Samples'), CATDS: 0.10575738699934099); 1020 nM in the assay with CLK1 (CATDS: 9.3934655889041305E-2); 598 nM in the assay on CLK4 (CATDS: 0.12673851417901799); 843 nM in the assay on CSNK2A1;CSNK2A3 (CATDS: 0.103683643435769); 870 nM in the assay with CSNK2A2 (CATDS: 0.101925374884365); 1370 nM with GAK (CATDS: 8.1785679571560799E-2). In addition, the potency estimated from few doses with Q6ZSR9 (compound concentrations: 100 nM and 1000 nM (sheet 'Samples'), CATDS: 8.7999658255021304E-2) is 1160 nM.
In the case of `CN1C(=O)c2ccccc2N(C)c2nc(Nc3cnn(C4CCNCC4)c3)ncc21` [XMD-17-51], the potency estimated from few doses in the assay with ABL1 (CATDS: 3.0247523924653401E-2) was 152 nM; in the assay with ABL2 (CATDS: 2.0369269177780699E-2) it was 429 nM; in the assay on BCR (CATDS: 6.3621758322441394E-2), 32.4 nM; in the assay with FYN (CATDS: 1.52897278360091E-2), 1140 nM; with HCK (CATDS: 1.5765780158237999E-2), 1000 nM; in the assay on LCK (CATDS: 2.0561496325198901E-2) it was 418 nM. Further, the potency estimated from few doses with PTK6 (CATDS: 1.5181861275826099E-2) was 1170 nM; in the assay with RET (compound concentrations: 100 nM and 1000 nM (sheet 'Samples'), CATDS: 5.3896447188978902E-2) it was 44.2 nM; in the assay with RIPK2 (CATDS: 1.9176534260091301E-2), 514 nM; with TNK1 (compound concentrations: 100 nM and 1000 nM (sheet 'Samples'), CATDS: 2.1534980047370499E-2), 366 nM; in the assay on YES1 (compound concentrations: 100 nM and 1000 nM (sheet 'Samples'), CATDS: 2.1066601667733099E-2), 389 nM.
As for `COc1ccccc1CCNC1=NC(=O)/C(=C/c2ccc3ncccc3c2)S1` [RO4503316-000], the potency estimated from few doses is 1540 nM in the assay with AAK1 (compound concentrations: 100 nM and 1000 nM (sheet 'Samples'), CATDS: 8.9875957971869994E-2); 120 nM in the assay with CLK1 (CATDS: 0.207972147405552); 86.4 nM in the assay on CLK4 (CATDS: 0.25242389415209998); 327 nM in the assay with CSNK2A1;CSNK2A3 (CATDS: 0.132518653833052); 171 nM with CSNK2A2 (CATDS: 0.17333569062509099); 1310 nM with Q6ZSR9 (compound concentrations: 100 nM and 1000 nM (sheet 'Samples'), CATDS: 9.2411068480935804E-2).
As to `CC(C)c1nc(-c2cccc(NS(=O)(=O)c3ccccc3)c2)c(-c2ccnc(Nc3ccc4c(c3)CN(C)CC4)n2)s1` [GSK1649598A], the potency estimated from few doses is 368 nM in the assay with ABL1 (CATDS: 2.01463365951845E-2); 93.8 nM in the assay with ABL2 (CATDS: 3.9720351054025098E-2); 924 nM in the assay with BCR (CATDS: 1.4720639450574301E-2); 413 nM in the assay on FYN (CATDS: 1.9244455455098501E-2); 19.8 nM with GAK (CATDS: 0.115621915519597); 643 nM with HCK (CATDS: 1.6425065187182699E-2). Moreover, the potency estimated from few doses with LCK (CATDS: 3.58702015349356E-2) is 112 nM; in the assay with PTK6 (CATDS: 1.42958167275793E-2) it was 1030 nM; in the assay on RIPK2 (CATDS: 2.88864910940058E-2), 167 nM; in the assay on RIPK3 (compound concentrations: 100 nM and 1000 nM (sheet 'Samples'), CATDS: 1.96372512533491E-2) it was 392 nM; in the assay on TNK1 (compound concentrations: 100 nM and 1000 nM (sheet 'Samples'), CATDS: 3.1602555545839801E-2), 141 nM; in the assay with YES1 (compound concentrations: 100 nM and 1000 nM (sheet 'Samples'), CATDS: 2.5454428176696801E-2), 216 nM.
On to `Cn1cc(C2=C(c3cn(CCCO)c4ccccc34)C(=O)NC2=O)c2ccccc21` [RO0317377-000], for which the potency estimated from few doses with AAK1 (compound concentrations: 100 nM and 1000 nM (sheet 'Samples'), CATDS: 0.115071291343016) is 1300 nM; with Q6ZSR9 (compound concentrations: 100 nM and 1000 nM (sheet 'Samples'), CATDS: 0.107617362332997), 1540 nM.
Take `COc1cc(Nc2nccc(N3CCC(NC(=O)c4cccc(C#N)c4)C3)n2)cc(OC)c1OC` (stereo not drawn) [GSK1379751A]: the potency estimated from few doses with AAK1 (compound concentrations: 100 nM and 1000 nM (sheet 'Samples'), CATDS: 0.20949591044902) is 786 nM; with Q6ZSR9 (compound concentrations: 100 nM and 1000 nM (sheet 'Samples'), CATDS: 0.206433255862257), 810 nM.
Take `CC(C)c1cc(-c2ccc3c(N)n[nH]c3c2)nc(N)n1` [GSK2250882A]: the potency estimated from few doses with AAK1 (setting [1]) is 838 nM; with Q6ZSR9 (setting [1]) it was 1370 nM.

These data come from publication PMC11062922 (Nature Chemical Biology, 2023).
